# EP2 antag: human EP2 receptor antagonists, primary screen, TR-FRET cAMP, C6 glioma cells; actives 0.52% (n = 260,000); Prostaglandin E2 receptor EP2 subtype (Homo sapiens), P43116; inhibition, % at 25 µM; C6 glioma cells expressing human EP2; cells stimulated with saturating PGE2; AID 1422, 2008;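 active = percent inhibition above 40 after rounding to a whole number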;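 note: rat C6 glioma host cells with rolipram phosphodiesterase inhibitor present; the protocol text gives 20 µM as final concentration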
# HSV replic up: enhancers of HSV replication in host cells, fold increase, host cell viability. HSV replication augmentation in cells. maximum fold increase. actives 0.005% (n = 220,000); in the data active = maximum fold increase above about 1.5; tested in PC3 cells
# Pf gamet viab: late stage P. falciparum gametocyte viability inhibitors, primary screen, ATP luminescence, HTS; P. falciparum stage V gametocytes, 24 h; inhibition, % at 10.9 µM; actives 0.065% (n = 150,000); AID 743093, 2013;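 active = inhibition above the mean plus 3 SD of compounds within the control limits, set per campaign, cut at about 38% in these data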;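 note: 0% = DMSO wells and 100% = medium only without gametocytes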
# Furin inh: human furin inhibitors, primary screen, biochemical, fluorescence intensity; purified furin, fluorogenic substrate cleavage; actives 0.061% (n = 220,000); P09958; inhibition, % at 20 µM or 30 µM; in the data active = inhibition above about 25%
# Target sequence (P09958 108-714 limits assumed): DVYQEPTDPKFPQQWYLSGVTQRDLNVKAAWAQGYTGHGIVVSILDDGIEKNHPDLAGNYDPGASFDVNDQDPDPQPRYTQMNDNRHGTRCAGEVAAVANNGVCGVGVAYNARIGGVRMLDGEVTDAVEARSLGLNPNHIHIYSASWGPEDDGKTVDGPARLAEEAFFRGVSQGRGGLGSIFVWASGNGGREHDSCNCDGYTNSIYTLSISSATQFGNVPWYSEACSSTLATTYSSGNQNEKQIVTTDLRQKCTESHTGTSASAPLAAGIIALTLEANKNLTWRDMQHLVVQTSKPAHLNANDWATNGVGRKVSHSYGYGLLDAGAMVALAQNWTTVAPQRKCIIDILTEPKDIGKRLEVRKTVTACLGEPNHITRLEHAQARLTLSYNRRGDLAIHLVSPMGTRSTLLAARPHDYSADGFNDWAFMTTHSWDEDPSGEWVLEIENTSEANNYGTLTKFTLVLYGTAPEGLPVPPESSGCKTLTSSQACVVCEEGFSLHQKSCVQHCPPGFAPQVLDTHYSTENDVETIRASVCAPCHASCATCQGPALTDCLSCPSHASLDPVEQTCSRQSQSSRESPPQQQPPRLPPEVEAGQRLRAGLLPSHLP
# EP2 modulator: EP2 receptor modulators, cAMP readout, primary screen, cell-based, HTRF cAMP, PGE2 stimulation; EP2-expressing cells, cAMP HTRF FRET, PGE2 co-stimulation; actives 0.83% (n = 260,000); AID 940, 2007; induction, % at 25 µM;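 active = compounds whose cAMP rise, as percent of the full-agonist control response, exceeds 60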;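 note: rat C6 glioma line stably carrying human EP2 under a CMV promoter; the protocol text gives 20 µM as final concentration; 100% = response of wells given 1 µM PGE2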
# Active calls of the source: *; i = inactive; . = no result given; ! = not active in a repeat. Compounds with a hit are over-represented: about 1.4% of the library has one in this group of screens.
SMILES,EP2 antag,HSV replic up,Pf gamet viab,Furin inh,EP2 modulator
CCc1c(C#N)c(=O)[nH]c(=O)n1-c1ccccc1,.,.,13.0,.,.
COCCN(CCOC)c1ncnc2c1cnn2-c1ccccc1,13.8,i,.,-14.2,78.4*
COc1ccc(C)cc1NC(=O)CSc1nc(C)nc2sc(C)c(C)c12,9.4,.,.,.,57.1
CCN(CC)CCN(Cc1cc2c(C)ccc(C)c2[nH]c1=O)C(=O)Nc1ccc(Cl)cc1,11.4,.,.,.,-59.5
COC(=O)c1sccc1NC(=O)c1ccoc1C,-2.6,i,3.8,-34.4,30.7
Cc1nn2c3ccccc3nc2n(Cc2ccccc2)c1=O,.,.,.,25.6*,.
CCCC(c1nnnn1C(C)(C)C)N(Cc1ccccc1)Cc1cc2ccc(C)cc2[nH]c1=O (centres undefined),17.2,.,.,.,37.4
CCc1ccc2[nH]c(=O)c(C(c3nnnn3Cc3ccco3)N3CCC(C)CC3)cc2c1 (centres undefined),3.2,i,8.4,-18.1,60.9*
Cc1oc2c(c1C(=O)c1ccc(Cl)cc1)C(=O)C(=O)c1ccccc1-2,.,.,-9.6,-16.4,-11.3
Cc1ccc(S(=O)(=O)N2CCC(C(=O)O)(c3ccccc3)CC2)cc1,43.4*,.,.,.,19.3
COc1ccc(OC)c(S(=O)(=O)N(C(C)=O)c2ccc3oc(=O)sc3c2)c1,3.1,i,7.7,-28.9,-19.4
N#CC1(Cc2ccc(Cl)cc2)c2ccccc2C=CN1C(=O)c1ccccc1 (centres undefined),18.5,i,.,-0.5,63.4*
CC(=O)Nc1nc(C)nc(C)c1C(C)=O,8.6,i,-21.1,-24.7,15.2
C/C(=N\N(c1ccccc1)c1ccccc1)c1ccco1,2.6,i,3.7,-14.1,61.7*
CCCCC#Cc1ccccc1CC(=O)Nc1ccccc1,4.9,i,6.2,-21.2,26.8
O=C(COC(=O)CSc1ccc2ccccc2c1)NCc1ccc2c(c1)OCO2,9.0,i,47.6*,-21.2,37.6
Cc1ccc2nc(NCc3ccco3)c(C=NCc3ccco3)c(=O)n2c1,7.6,i,.,-7.4,63.2*
Cc1ccc(S(=O)(=O)N(C)c2ccccc2)cc1,9.3,i,.,-17.2,12.0
O=C(CSc1nnc(-c2ccccc2Cl)o1)Oc1ccc(Br)cc1,47.1*!,i,.,-22.5,-1.2
COc1ccc(CC(=O)Nc2nn(C)c3nc4c(C)cccc4cc23)cc1,48.4*,i,13.0,-17.3,-21.7
COc1ccc(Br)cc1CNC(=O)CCc1nc(-c2ccc(C)cc2)no1,9.9,i,.,25.8*,16.2
CCOC(=O)c1c(-c2ccc(OCC)cc2)csc1NC(=O)CC,6.8,.,.,.,67.1*
CCN1/C(=C/C=C/C=C/c2sc3ccccc3[n+]2CC)Sc2ccccc21,50.0*,i,.,0.6,-64.0
COc1ccc(OCCCC(=O)Nc2cccc(C(C)=O)c2)cc1,51.3*,i,.,-15.3,-6.3
CCOc1ccc2[nH]c(=O)c(CN(Cc3nnnn3C3CCCCC3)C3CCCC3)cc2c1,14.6,.,.,.,38.3
SMILES,EP2 antag,HSV replic up,Pf gamet viab,Furin inh,EP2 modulator
COc1ccccc1NC(=O)c1sc(NC(=O)Cc2ccccc2)c(C#N)c1C,10.0,.,.,.,15.1
CCOc1ccc2[nH]c(=O)c(CN(Cc3ccc(F)cc3)Cc3nnnn3C3CCCC3)cc2c1,7.2,.,.,.,61.3*
CC(C)C1OC(c2cccc(NC(=O)c3cccs3)c2)OCC1(C)C (centres undefined),3.5,i,.,-31.0,-7.5
CC(=O)Nc1ccc2c(c1)/C(=C/c1ccc([N+](C)(C)C)cc1)c1ccccc1-2,47.9*,.,.,.,-24.1
CCOC(=O)c1cnn(-c2nc(-c3ccccc3)cs2)c1C(F)(F)F,4.9,i,.,-30.3,25.4
CCCCC[C@H](O)/C=C/[C@H]1[C@H](O)CC(=O)[C@@H]1CCCCCCC(=O)O,13.2,i,.,.,.
CC1(C)CC(=O)C(C(c2cccc(O)c2O)C2C(=O)CC(C)(C)CC2=O)C(=O)C1,41.2*,.,.,.,23.6
Cc1ccc2nc(NCc3ccccc3)c(C=NCc3cccnc3)c(=O)n2c1,6.0,i,-1.8,-7.0,48.7
Cc1nnsc1-c1nc2ccccc2[nH]1,18.0,i,.,-24.3,-46.2
CN(/N=C/c1cccnc1)C1=NS(=O)(=O)c2ccccc21,4.7,i,-7.6,-11.1,-0.3
COc1cccc(-n2nnc3c(=O)n(Cc4ccccc4Cl)cnc32)c1,6.4,i,5.3,28.0*,22.2
Cc1cc2cc(CN(Cc3ccc4c(c3)OCO4)Cc3nnnn3C3CCCC3)c(=O)[nH]c2cc1C,1.7,i,.,-47.5,63.9*
NC(=O)c1c(NC(=O)c2cc3ccccc3o2)sc2c1CCC2,41.6*,i,-26.7,-11.4,-10.6
Cc1ccc(S(=O)(=O)Nc2ccccc2C(=O)c2ccc(C)c(C)c2)cc1,45.2*,.,.,.,4.2
O=C(Nc1ccccc1O)c1c(O)c2c([nH]c1=O)CCCC2,64.0*!,i,.,-14.4,-134.8
CCCC(c1nnnn1C(C)(C)C)N(Cc1ccccc1OC)Cc1cc2cc(C)ccc2[nH]c1=O (centres undefined),9.6,.,.,.,71.7*
CNc1nc(NCCOC23CC4CC(CC(C4)C2)C3)nc(OCC(F)(F)F)n1,-2.6,i,.,29.3*,11.9
O=C(CSc1nnc(-c2ccncc2)o1)NC1CCCCC1,4.2,i,14.1,-23.6,11.8
COc1ccc(-c2nc(NC(=O)c3[nH]c(C)c(C(C)=O)c3C)sc2C)cc1,99.8*,i,-14.2,-11.8,-64.2
CCOC(=O)C1=C(N)OC2=C(C(=O)CC(C)(C)C2)C1c1ccc(C)cc1 (centres undefined),15.2,.,.,.,78.7*
Cc1sc(NC(=O)c2ccco2)c(CN2CCN(c3ccccc3)CC2)c1C,6.4,i,-14.3,-19.2,15.3
Cn1c(Cc2ccccc2)nnc1SCc1nc2ccccc2c(=O)[nH]1,2.6,i,-3.3,-22.6,7.7
CC(=O)Nc1cc2cc(NS(=O)(=O)c3ccc(Cl)cc3)ccc2oc1=O,8.4,i,4.1,-19.1,4.2
Cc1ccccc1C1(O)CCN(C(=O)COc2ccc3nsnc3c2)CC1,11.7,.,.,.,-26.2
